# In PubChem BioAssay AID1159580 (chemical genetic matrix, 2015):
# Where “and” joins values, the source holds several entries; their conditions need not be identical. Equal values may be shown once. Hit rate of the full screen: of about 5,500 compounds, about 2,000 (36%) were called active. Not shown: some 18% with an inconclusive outcome. Cut-off read from the data, not from the text of the source: active = normalized growth mostly below about 0.91 (no sharp cut-off); inconclusive = no clear call, values can overlap the other calls; inactive = mostly above about 0.92. The list shows a part of the results.
# Test: chemical genetic growth profiling, strain panel (AID 1159580);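 note: tested at 20 µM; growth read once vehicle control cultures reached saturation at 30 °C; 1 = growth at the plate median or of vehicle wells; lower values mean less growth of the strain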
# Conditions: S. cerevisiae deletion strains, growth OD
smiles,measurement,setting,value
CC(C(=O)O)c1ccc2c(c1)[nH]c1ccc(Cl)cc12 (configuration not stated),normalized growth,"locus YAL013W, strain DEP1, stronger effect = lower value",1.02 (inactive)
same,normalized growth,"locus YAL021C, strain ccr4, stronger effect = lower value",0.949 (inactive)
same,normalized growth,"locus YAL026C, strain drs2, stronger effect = lower value",0.953 (inactive)
same,normalized growth,"locus YAL030W, strain snc1, stronger effect = lower value",0.979 (inactive)
same,normalized growth,"locus YBL061C, strain skt5, stronger effect = lower value",0.955 (inactive)
same,normalized growth,"locus YBR009C, strain hhf1, stronger effect = lower value",0.979 (inactive)
same,normalized growth,"locus YBR021W, strain FUR4, stronger effect = lower value",1 (inactive)
same,normalized growth,"locus YBR023C, strain chs3, stronger effect = lower value",0.973 (inactive)
same,normalized growth,"locus YBR171W, strain sec66, stronger effect = lower value",0.981 (inactive)
same,normalized growth,"locus YBR229C, strain ROT2, stronger effect = lower value",1.01 (inactive)
same,normalized growth,"locus YBR231C, strain swc5, stronger effect = lower value",0.981 (inactive)
same,normalized growth,"locus YBR279W, strain paf1, stronger effect = lower value",0.957 (inactive)
same,normalized growth,"locus YCL011C, strain gbp2, stronger effect = lower value",1 (inactive)
same,normalized growth,"locus YCL016C, strain dcc1, stronger effect = lower value",0.951 (inactive)
same,normalized growth,"locus YCL029C, strain bik1, stronger effect = lower value",0.982 (inactive)
same,normalized growth,"locus YCL061C, strain MRC1, stronger effect = lower value",0.978 (inactive)
same,normalized growth,"locus YCL069W, strain vba3, stronger effect = lower value",1.01 (inactive)
same,normalized growth,"locus YCR088W, strain abp1, stronger effect = lower value",0.973 (inactive)
same,normalized growth,"locus YDL005C, strain med2, stronger effect = lower value",0.975 (inactive)
same,normalized growth,"locus YDL035C, strain GPR1, stronger effect = lower value",1 (inactive)
same,normalized growth,"locus YDL040C, strain nat1, stronger effect = lower value",0.978 (inactive)
same,normalized growth,"locus YDL074C, strain BRE1, stronger effect = lower value",1.03 (inactive)
same,normalized growth,"locus YDL101C, strain DUN1, stronger effect = lower value",1.02 (inactive)
same,normalized growth,"locus YDL134C, strain PPH21, stronger effect = lower value",1.01 (inactive)
same,normalized growth,"locus YDL185W, strain tfp1, stronger effect = lower value",0.948 (inactive)
same,normalized growth,"locus YDL192W, strain arf1, stronger effect = lower value",0.954 (inactive)
same,normalized growth,"locus YDR001C, strain nth1, stronger effect = lower value",0.996 (inactive)
same,normalized growth,"locus YDR069C, strain doa4, stronger effect = lower value",0.984 (inactive)
same,normalized growth,"locus YDR101C, strain arx1, stronger effect = lower value",0.972 (inactive)
same,normalized growth,"locus YDR137W, strain rgp1, stronger effect = lower value",0.945 (inactive)
same,normalized growth,"locus YDR150W, strain NUM1, stronger effect = lower value",1.02 (inactive)
same,normalized growth,"locus YDR159W, strain sac3, stronger effect = lower value",0.895 (inactive)
same,normalized growth,"locus YDR162C, strain NBP2, stronger effect = lower value",1.02 (inactive)
same,normalized growth,"locus YDR195W, strain ref2",1.01 (inactive)
same,normalized growth,"locus YDR297W, strain sur2, stronger effect = lower value",0.983 (inactive)
same,normalized growth,"locus YDR318W, strain mcm21, stronger effect = lower value",0.972 (inactive)
same,normalized growth,"locus YDR334W, strain swr1, stronger effect = lower value",0.994 (inactive)
same,normalized growth,"locus YDR335W, strain msn5, stronger effect = lower value",0.984 (inactive)
same,normalized growth,"locus YDR388W, stronger effect = lower value",0.978 (inactive)
same,normalized growth,"locus YDR392W, strain spt3, stronger effect = lower value",0.832 (inactive)
same,normalized growth,"locus YDR502C, strain sam2, stronger effect = lower value",0.999 (inactive)
same,normalized growth,"locus YEL003W, strain gim4, stronger effect = lower value",0.996 (inactive)
same,normalized growth,"locus YEL037C, strain rad23, stronger effect = lower value",0.99 (inactive)
same,normalized growth,"locus YEL061C, strain CIN8 (second series), stronger effect = lower value",0.975 (inactive)
same,normalized growth,"locus YEL061C, strain CIN8, stronger effect = lower value",1 (inactive)
same,normalized growth,"locus YER015W, strain faa2, stronger effect = lower value",1 (inactive)
same,normalized growth,"locus YER016W, strain bim1, stronger effect = lower value",0.978 (inactive)
same,normalized growth,"locus YER110C, stronger effect = lower value",0.971 (inactive)
same,normalized growth,"locus YER111C, strain swi4, stronger effect = lower value",0.99 (inactive)
same,normalized growth,"locus YER155C, strain BEM2 (second series), stronger effect = lower value",0.952 (inactive)
same,normalized growth,"locus YER155C, strain BEM2, stronger effect = lower value",0.997 (inactive)
same,normalized growth,"locus YER167W, strain BCK2, stronger effect = lower value",1 (inactive)
same,normalized growth,"locus YFR010W, strain ubp6, stronger effect = lower value",0.999 (inactive)
same,normalized growth,"locus YGL078C, strain dbp3, stronger effect = lower value",0.988 (inactive)
same,normalized growth,"locus YGL086W, strain mad1, stronger effect = lower value",0.983 (inactive)
same,normalized growth,"locus YGL167C, strain pmr1, stronger effect = lower value",1 (inactive)
same,normalized growth,"locus YGL173C, strain kem1, stronger effect = lower value",0.961 (inactive)
same,normalized growth,"locus YGL227W, strain vid30, stronger effect = lower value",1 (inactive)
same,normalized growth,"locus YGL240W, strain doc1, stronger effect = lower value",0.92 (inactive)
same,normalized growth,"locus YGL248W, strain PDE1, stronger effect = lower value",1.01 (inactive)
same,normalized growth,"locus YGL253W, strain hxk2, stronger effect = lower value",0.968 (inactive)
same,normalized growth,"locus YGR078C, strain PAC10, stronger effect = lower value",1.02 (inactive)
same,normalized growth,"locus YGR135W, strain pre9, stronger effect = lower value",0.995 (inactive)
same,normalized growth,"locus YGR229C, strain SMI1, stronger effect = lower value",1.04 (inactive)
same,normalized growth,"locus YGR252W, strain gcn5, stronger effect = lower value",0.885 (inactive)
same,normalized growth,"locus YHR013C, strain ard1, stronger effect = lower value",0.96 (inactive)
same,normalized growth,"locus YHR027C, strain rpn1, stronger effect = lower value",0.991 (inactive)
same,normalized growth,"locus YHR030C, strain SLT2, stronger effect = lower value",1 (inactive) and 0.303 (active)
same,normalized growth,"locus YHR079C, strain IRE1 (second series), stronger effect = lower value",0.976 (inactive)
same,normalized growth,"locus YHR079C, strain IRE1, stronger effect = lower value",0.369 (active)
same,normalized growth,"locus YHR094C, strain hxt1, stronger effect = lower value",0.987 (inactive)
same,normalized growth,"locus YHR129C, strain ARP1, stronger effect = lower value",1 (inactive)
same,normalized growth,"locus YHR142W, strain chs7, stronger effect = lower value",0.971 (inactive)
same,normalized growth,"locus YHR200W, strain rpn10, stronger effect = lower value",0.98 (inactive)
same,normalized growth,"locus YIL066C, strain RNR3, stronger effect = lower value",0.994 (inactive)
same,normalized growth,"locus YIL073C, strain SPO22, stronger effect = lower value",0.971 (inactive)
same,normalized growth,"locus YIL125W, strain kgd1, stronger effect = lower value",0.929 (active)
same,normalized growth,"locus YIR030C, strain dcg1, stronger effect = lower value",0.992 (inactive)
same,normalized growth,"locus YJL092W, strain hpr5, stronger effect = lower value",0.982 (inactive)
same,normalized growth,"locus YJL095W, strain BCK1 (second series), stronger effect = lower value",0.988 (inactive)
same,normalized growth,"locus YJL095W, strain BCK1, stronger effect = lower value",1 (inactive) and 0.272 (active)
same,normalized growth,"locus YJL115W, strain asf1, stronger effect = lower value",0.985 (inactive)
same,normalized growth,"locus YJL129C, strain trk1, stronger effect = lower value",0.912 (inactive)
same,normalized growth,"locus YJL134W, strain LCB3, stronger effect = lower value",1.01 (inactive)
same,normalized growth,"locus YJL154C, strain vps35, stronger effect = lower value",0.99 (inactive)
same,normalized growth,"locus YJL164C, strain tpk1, stronger effect = lower value",0.982 (inactive)
same,normalized growth,"locus YJL166W, strain qcr8, stronger effect = lower value",1 (inactive)
same,normalized growth,"locus YJL168C, strain set2, stronger effect = lower value",0.983 (inactive)
same,normalized growth,"locus YJL187C, strain SWE1 (second series), stronger effect = lower value",1.01 (inactive)
same,normalized growth,"locus YJL187C, strain SWE1, stronger effect = lower value",0.97 (inactive)
same,normalized growth,"locus YJR043C, strain POL32, stronger effect = lower value",1.01 (inactive)
same,normalized growth,"locus YJR066W, strain TOR1, stronger effect = lower value",0.492 (active)
